Experimental data taken from PubChem BioAssay AID504707 (The Scripps Research Institute Molecular Screening Center, 2011).
The campaign covered roughly 340,000 compounds. About 280 (0.082%) were called active. For the sample, actives were picked, then their nearest neighbours and some compounds at random. Values without a mark were called inactive.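 How the source made its calls: active means percent activation above the mean of all tested compounds plus 3 SD (cut at about 19% in these data); inactive means the rest.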

molecular target: cAMP-dependent protein kinase type I-alpha regulatory subunit (Bos taurus) + cAMP-dependent protein kinase catalytic subunit beta (Mus musculus) (UniProt P00514+P68181); test: compounds dissociating PKAc from R1A subunit – biochemical, fluorescence polarization, Cy5-IP20, bovine R1A, mouse PKAc, primary screen (AID 504707); details: PKA-R1A dissociation, at 11.4 µM, hits give high values, scaled: DMSO 0%, 113 µM cGMP 100%;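 further: higher means more PKAc released from R1A so a rise in polarization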

Compound | activation
O=C(CN1CCN(S(=O)(=O)c2ccc(Cl)s2)CC1)NCc1ccc(Cl)cc1 | 6.31%
CC(=O)Nc1ccc(C=CC(=O)c2ccc([N+](=O)[O-])cc2)cc1 | 4.15%
CCc1cc(C(=O)N(CC)CC(=O)Nc2c(F)cccc2F)sc1C | 2.41%
CCc1nnc(NC(=O)c2ccco2)s1 | -1.79%
c1ccc(Cn2nnc3c(NCC4CC4)ncnc32)cc1 | 5.88%
Cc1cccc(N(CC(=O)N2CCCC2)S(C)(=O)=O)c1C | -6.73%
CC(C)NC(=O)Nc1ccc2c(c1)C(=O)N([C@H](C)CO)C[C@H](C)[C@@H](CN(C)Cc1ccc(C(F)(F)F)cc1)OCCCC[C@@H](C)O2 | 3.01%
Cc1ccc(S(=O)(=O)/N=C2\C=C(NS(=O)(=O)c3ccc(C)cc3)C(=O)c3ccccc32)cc1 | -6.85%
CCOC(=O)c1c(NC(=S)SC)sc(C(=O)N2CCc3ccccc3C2)c1C | -7.69%
O[C@H]1CN(Cc2cccs2)[C@@H](c2ccc(Cl)cc2)C[C@@H]1n1cc(C2CC2)nn1 | -6.87%
COCCn1c(SCC(=O)Nc2ccc(F)cc2F)nc2c(c1=O)SCC2 | -3.58%
Cc1csc(SCC(=O)Nc2ccc(C)c(S(=O)(=O)N(C)C)c2)n1 | -1.19%
COc1ccc(S(=O)(=O)N(C)C[C@H]2OCc3cnnn3CCCC(=O)N([C@H](C)CO)C[C@H]2C)cc1 | 9.03%
C[C@H]1CN([C@@H](C)CO)C(=O)CCCn2cc(nn2)CO[C@@H]1CN(C)C(=O)Nc1ccccc1 | -15.3%
CN(C)C(CNC(=O)c1cccc(S(=O)(=O)N2CCc3ccccc3C2)c1)c1ccccc1 (stereo not given) | -0.91%
Cc1ccc(S(=O)(=O)NN=C2CC(C)(C)CC(=O)C2(C)C)cc1 | -0.8%
COc1cc2ccc(C(C)=O)c(O)c2cc1OC | 4.58%
COCCCN1C(=O)C(CC(=O)NCc2cccs2)CC(C(=O)N2CCOCC2)=C1C (stereo not given) | -6.5%
NC(CSC(c1ccccc1)(c1ccccc1)c1ccc(-c2ccccc2)cc1)C(=O)O (stereo not given) | -6.56%
O=S1(=O)CCN(C2CCCCCCCCCCC2)CC1 | 7.32%
O=C(COc1ccc(S(=O)(=O)N2CCCC2)cc1[N+](=O)[O-])N1CCCCC1 | -0.2%
O=C1CC[C@@H](C(=O)N2CSC[C@@H]2C(=O)Nc2ccc(C(F)(F)F)cc2)N1 | 0.56%

Compound | activation
COc1ccc(CN2CC(C(=O)NC3CCCCC3)CC2=O)cc1 (stereo not given) | 6.81%
CN(Cc1c(F)cccc1Cl)C(=O)COC(=O)Cn1cnc2ccccc2c1=O | 0.6%
O=C(CNC(=O)N1CC(=O)Nc2ccccc21)Nc1ccc(Br)cc1F | -0.99%
COc1ccc(NS(=O)(=O)c2ccc(NC(=O)c3ccc(N(C)S(C)(=O)=O)cc3)cc2)cc1 | 9.45%
C[C@@H]1CN([C@H](C)CO)C(=O)CCCn2cc(nn2)CO[C@H]1CN(C)S(C)(=O)=O | -6.01%
CC1(c2cccc(Br)c2)NC(=O)N(CC(=O)NCCC2=CCCCC2)C1=O (stereo not given) | -3.47%
O=C(NCCOc1ccccc1)c1ccccc1F | -12.1%
C[C@@H]1CN([C@H](C)CO)S(=O)(=O)c2ccc(C#CC3CCCCC3)cc2O[C@H]1CN(C)C(=O)Cc1ccncc1 | -5.17%
CC1CCC2(CC1)NC(=O)N(CC(=O)NCc1ccco1)C2=O (stereo not given) | -3.37%
O=C(OCc1ccccc1)N1CCC2CC1c1ccc(-c3ccc4c(c3)OCO4)cc12 (stereo not given) | -1.02%
CCCCCCNC(=O)O[C@]12C[C@@H](C(=O)OC)[C@@H](C(=O)OC)C[C@@]1(O)CN(S(=O)(=O)c1ccc(C)cc1)C2 | -13.7%
CCOC(=O)C1(O)CC(C)=NN1C(=O)c1cccc(Br)c1 (stereo not given) | -8.67%
O=S(=O)(c1ccc(Cl)s1)N1CCC2(CC1)OCCO2 | -0.53%
OCC1OC(n2cnc3c(N4CCCC4)ncnc32)C(O)C1O (stereo not given) | 2.45%
Cc1ccn(CC(=O)NC2CCCN(Cc3ccccc3F)C2)n1 (stereo not given) | 3.67%
CCCn1c(N)c(C(=O)CSc2nnc(Cc3cccs3)n2C2CC2)c(=O)[nH]c1=O | 9.54%
CCc1noc(C)c1C(=O)OCC(=O)c1ccc(NC(=O)CC(C)C)cc1 | -17.9%
CCN(CC)C(=O)C1=C(C)N(Cc2ccc(C(C)(C)C)cc2)C(=O)C(CC(=O)NCc2cccc3ccccc23)C1 (stereo not given) | -15.8%
Cc1ccccc1NC(=O)Cc1nc(COC(=O)CNC(=O)c2ccc(Cl)cc2Cl)cs1 | 4.88%
Cn1c(CCN2CCN(c3ccccn3)CC2)nc2cc(NS(=O)(=O)c3ccc(F)cc3)ccc21 | -5.08%
Nc1nonc1-n1nnc(C(=O)N/N=C/c2ccc(Cl)cc2)c1-c1ccc2c(c1)OCO2 | -7.77%
O=C(COc1ccc(Br)cc1)OCC(=O)c1ccc[nH]1 | -8.33%

Compound | activation
CC1=C(C(=O)N2CCOCC2)CC(CC(=O)NCCN2CCOCC2)C(=O)N1CCC1=CCCCC1 (stereo not given) | -5.53%
Cc1ccc2nc3c(cc(C(=O)NCCc4ccccc4)c(=N)n3CC3CCCO3)c(=O)n2c1 (stereo not given) | 20.5% (active)
CCOc1ccc(CCNC(=O)COC(=O)c2ccc(C)c(S(=O)(=O)N3CCOCC3)c2)cc1OCC | -10.3%
COc1ccc(CN2C(=O)C(CC(=O)NC3CCCCC3)CC(C(=O)N3CCOCC3)=C2C)cc1 (stereo not given) | 1.08%
C[C@@H]1CN([C@H](C)CO)C(=O)CCCn2cc(nn2)CO[C@H]1CN(C)S(=O)(=O)c1ccc(Oc2ccccc2)nc1 | -8.71%
c1ccc2c(c1)nnn2-c1ccncc1 | -12.8%
CC(C)c1cc(C(=O)N(C)C2CCCN(Cc3ccccc3F)C2)n(C)n1 (stereo not given) | -3.3%
C[C@H]1CN([C@@H](C)CO)C(=O)c2cc(-c3ccccc3F)cnc2O[C@H]1CN(C)C(=O)C1CCOCC1 | -7.74%
NS(=O)(=O)c1ccc(CNC(=O)c2cc(S(=O)(=O)N3CCOCC3)ccc2N2CCCC2)cc1 | -1.96%
CC1=C(C(=O)N2CCOCC2)CC(CC(=O)NCc2cccc3ccccc23)C(=O)N1CCC1=CCCCC1 (stereo not given) | -16.2%
CC1(C)NC(=O)N(CC(=O)Nc2ccc(-c3ccccc3)cc2)C1=O | -8.93%
COc1ccc(S(=O)(=O)N(C)C)cc1NC(=O)COC(=O)c1n[nH]c2ccccc12 | 0.55%
CSc1ncnc2c1ncn2CCCNCc1ccco1 | -1.79%
Cc1cc(/C=C2/SC(=O)N(CC(=O)N3CCCC3)C2=O)c(C)n1C | -2.71%
CCCc1ccc(S(=O)(=O)N2CCN(C(=O)c3cc(C)on3)CC2)cc1 | 8.59%
CCCCN=C(N)/C(C(=O)OCC)=C(\O)c1ccc(OC)cc1 | -0.11%
C[C@H]1CN([C@@H](C)CO)C(=O)CCCn2cc(nn2)CO[C@@H]1CN(C)S(=O)(=O)c1ccccc1C#N | -3.32%
Cn1nnnc1NCc1ccc(Cl)c(Cl)c1 | -9.38%
Cc1cccc(S(=O)(=O)N(C)C[C@@H]2OCc3cnnn3CCCC(=O)N([C@H](C)CO)C[C@@H]2C)c1 | 1.99%
CC(C)N(C(=O)CSc1nnc(NC2CC2)s1)c1ccccc1 | -3.79%
CCOc1cc(C(=O)Nc2ccc(S(=O)(=O)Nc3cnc4ccccc4n3)cc2)cc(OCC)c1OCC | -1.58%
O=C(C[C@H]1C[C@@H]2c3cc(NC(=O)C4CCC4)ccc3O[C@@H]2[C@H](CO)O1)NC1CCCCC1 | -5.02%

Compound | activation
CCOC(=O)c1nc(-c2ccc3c(c2)OCO3)[nH]c1C | -2.48%
CCOC(=O)c1cnc(SC)nc1Sc1ccc(Cl)cc1Cl | -0.11%
CCC(=O)N1CCc2cc(S(=O)(=O)CCC(=O)N3CCN(c4ccccc4F)CC3)ccc21 | 2.69%
COc1ccc(S(=O)(=O)N2CCC(C(=O)NCCC(=O)NCCc3cccc(F)c3)CC2)cc1 | -4.12%
CCCn1nnnc1NCc1ccc(OC)cc1 | -2.85%
CCS(=O)(=O)N1Cc2ccccc2CC1C(=O)Nc1nc2ccc(F)cc2s1 (stereo not given) | 5.39%
O=C(O)C1=C(C(=O)O)C2CCC1C2 | 7.53%
Cc1ccc(NC(=O)COC(=O)CN2CCSC2=O)cc1F | -5.13%
CCn1c(SCC(=O)N(C)C2CCS(=O)(=O)C2)nnc1-c1cccs1 (stereo not given) | 0.15%
CCN(CC)C(=O)C1=C(C)N(Cc2ccc(F)cc2)C(=O)C(CC(=O)NC2CCCC2)C1 (stereo not given) | 12.1%
CNC(=O)C[C@H]1C(=O)N(c2ccc(OC)cc2)C[C@@H]1Cc1ccccc1 | -2.17%
CCOc1ccc(C(=O)Nc2ccc(S(=O)(=O)Nc3cc(C)on3)cc2)cc1 | 3.9%
CCC(C)C1(C2CCCC2)NC(=O)NC1=O (stereo not given) | -4.54%
CCOc1ccc(NC(=O)CN(C)C(=O)Cn2c(=O)cnc3ccccc32)cc1OCC | -7.12%
Cc1ccccc1OS(=O)(=O)c1cccc([N+](=O)[O-])c1 | 15.6%
CCCCCC(=O)N1C[C@H](O)[C@@H](n2cc(COC(=O)c3ccccc3)nn2)C[C@@H]1c1ccc(C)cc1 | 1.28%
COc1ccc(NC(=O)c2cc(=O)[nH]c3ccccc23)cc1S(=O)(=O)N1CCOCC1 | 3.45%
COc1ccc(Cl)cc1NC(=O)CN(C)C(=O)c1cn(-c2ccccc2)nc1-c1cccs1 | -7.71%
Cc1cccc(NS(=O)(=O)c2cc(Cl)ccc2Cl)n1 | -4.38%
